From PubChem BioAssay (NCATS)
Values joined by “and” are separate entries in the source; they are usually repeats but may differ in a detail not shown here. Equal entries are not always repeated. Results filed as inconclusive are left out. Active and inactive are the calls of the source. Unless noted, calls follow the shape of the dose curve; as a rule, active = well fitted curve in the direction sought with a large enough effect; inconclusive = small, poorly fitted or top-dose-only effect, or another doubt; inactive = no such curve, though single readings can be large; an effect the other way counts as inactive or inconclusive.

Key:
[1] = Cell Viability - HepG2 (AID 433; calls by dose curve;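 also: potency is read from the fitted curve at half-maximal effect; cells exposed to compound for 40 hours; potency for ATP loss meaning cytotoxicity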); settings: qHTS
In short: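 Read-out is luciferase-based quantitation of cellular ATP as a measure of viable HepG2 cells after 40 h treatment at 37 °C. Signal decrease is scaled between DMSO-only and 100 uM tamoxifen controls, with AC50 fitted by the Hill equation.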

[2] = Cell Viability - NIH 3T3 (AID 541); settings: NIH 3T3 cell viability, qHTS; activity change, negative = cytotoxicity: at 92.2 µM (top of the series);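 also: cells exposed to compound for 40 hours; plate controls were DMSO alone for no effect and tamoxifen positive control for full effect; nearly all actives have a fitted effect of over 25% in size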
In short: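 Intracellular ATP (CellTiter-Glo luminescence, 20 min at room temperature) measured after 40 hr compound exposure at 37 °C of 1000 NIH 3T3 mouse fibroblasts/well in complete medium; AC50 derived by Hill-equation modelling of qHTS concentration-response curves.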

[3] = Cell Viability - SH-SY5Y (AID 544); settings: SH-SY5Y neuroblastoma cell viability; viability change, negative = cytotoxic: at 92.2 µM (top of the series);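 also: cells exposed to compound for 40 hours; 0% = DMSO alone and -100% = 100 µM tamoxifen; nearly all actives have a fitted effect of over 55% in size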
In short: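 Cytotoxicity measured via ATP-dependent luciferase luminescence (CellTiter-Glo) following 40 h, 37 °C exposure of 1500 SH-SY5Y cells per well. Concentration-response data were fitted with the standard Hill equation to give AC50.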

[4] = Cell Viability - LYMP2-001 (AID 921);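 also: 0% = DMSO only and full inhibition = tetraoctylammonium bromide control wells; nearly all actives have a fitted effect of over 70% in size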
In short: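 Steps: seed 2500 lymphoblastoid cells/well; 5 hr, 37 C; add compound; 24 hr, 37 C; CellTiter-Glo reagent, 30 min room temperature; read luminescence. Concentration-response modeled by Hill equation for AC50.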

[5] = Cell Viability - LYMP1-003 - Assay at 40 hr (AID 964); also: % is scaled to controls: 0 for no effect and ±100 for the full control effect; nearly all actives have a fitted effect of over 60% in size
In short: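 Viability is taken as cellular ATP, read by CellTiter-Glo luminescence after 40 h of compound exposure at 37 C. Cells: human lymphoblastoid line LYMP1-003 at 2500/well; AC50 values derived by Hill-equation fitting of concentration-response data.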

[6] = Cell Viability - LYMP2-003 (AID 965);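 also: cells exposed to compounds for 24 h before reading; 0% = DMSO only and full effect = 92 µM tetraoctylammonium bromide; nearly all actives have a fitted effect of over 50% in size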
In short: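 Seed 2500 lymphoblastoid cells/well; incubate 5 hr, 37 C; add compounds; incubate 24 hr, 37 C; add CellTiter-Glo, 30 min RT; read luminescence. AC50 from Hill fit.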

[7] = Cell Viability - LYMP2-017 (AID 972); also: % is scaled to controls: 0 for no effect and ±100 for the full control effect; nearly all actives have a fitted effect of over 55% in size
In short: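 CellTiter-Glo luminescence (cellular ATP, 30 min RT) measured cytotoxicity after 24 hr compound treatment at 37 C. Cells were a human lymphoblastoid line, LYMP2-017, plated at 2500/well and incubated 5 hr first; concentration-response fitted with Hill equation for AC50.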

[8] = Cell Viability - LYMP2-006 (AID 978); also: % is scaled to controls: 0 for no effect and ±100 for the full control effect; nearly all actives have a fitted effect of over 60% in size
In short: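 Cells are seeded at 2500 per well and rested 5 hr at 37 C. Compounds are added across a concentration series for 24 hr at 37 C, after which ATP is quantified by luciferase luminescence.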

[9] = Cell Viability - LYMP2-010 (AID 981); also: % is scaled to controls: 0 for no effect and ±100 for the full control effect; nearly all actives have a fitted effect of over 55% in size
In short: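 CellTiter-Glo ATP luminescence measured cytotoxicity after 24 h compound exposure at 37 C. LYMP2-010 cells were seeded at 2500/well, with tetraoctylammonium bromide as control; concentration-response curves gave AC50 values by the Hill equation.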

[10] = Cell Viability - LYMP2-012 (AID 982);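 also: cellular ATP by luciferase luminescence where a drop means cytotoxicity; cells exposed to compound for one day before reading; 0% = DMSO only and full loss = 92 µM tetraoctylammonium bromide; nearly all actives have a fitted effect of over 55% in size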
[11] = Cell Viability - LYMP2-016 (AID 984)
In short: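 Cells were seeded at 2500 per well and rested 5 hr before a 24 hr compound exposure at 37 C. Viability was then gauged as cellular ATP by luciferase luminescence, with AC50 values fitted to the Hill equation.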

[12] = Cell Viability - LYMP2-020 (AID 986)
In short: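 Cytotoxicity in qHTS format: luminescent ATP readout from CellTiter-Glo after 24 h compound exposure at 37 C in complete medium. LYMP2-020 lymphoblastoid cells were seeded at 2500/well; concentration-response data fitted to the Hill equation for AC50.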

[13] = Cell Viability - LYMP1-002 - Assay at 40 hr (AID 994);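 also: 0% = DMSO only and full inhibition = 92 µM tetraoctylammonium bromide; nearly all actives have a fitted effect of over 60% in size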
In short: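 Cytotoxicity was read as loss of cellular ATP (CellTiter-Glo luminescence) after 40 hr compound exposure at 37 C of 2500 LYMP1-002 lymphoblastoid cells per well. Concentration-response data were fitted with the standard Hill equation to give AC50.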

[14] = target: Retinoic acid receptor RXR-alpha (Homo sapiens) (UniProt P19793); assay: qHTS assay for small molecule agonists of retinoid X receptor alpha signaling (AID 588544; calls by dose curve;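 also: 0% = DMSO basal wells and 100% = reference agonist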)
[15] = target: Retinoic acid receptor RXR-alpha (Homo sapiens) (UniProt P19793); assay: qHTS assay for small molecule antagonists of retinoid X receptor alpha signaling (AID 588546; active = well fitted inhibition curve with a large enough effect in the signal ratio, with a control signal flat, not every such curve was filed as active; the % refers to the signal ratio;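 also: cells stimulated with 9-cis-retinoic acid as agonist; % is scaled to controls: 0 for no effect and ±100 for the full control effect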); settings: HEK293T RXRa-UAS-bla, beta-lactamase ratio, antagonist mode
In short: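 Beta-lactamase reporter inhibition, read as CCF4 fluorescence ratio (ex 405, em 460/530 nm) after 2 h at RT. HEK293T UAS-bla cells, 2500/well, were stimulated with 9-cis-RA at 500 or 100 nM final alongside test compound for 18 h at 37 C.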

[16] = Cell Viability - H-4-II-E (AID 543);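 also: cells exposed to compound for 40 hours; % is scaled to controls: 0 for no effect and ±100 for the full control effect; nearly all actives have a fitted effect of over 35% in size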
In short: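 CellTiter-Glo luminescence (intracellular ATP) measured after 40 h compound exposure at 37 °C in H-4-II-E rat hepatoma cells seeded at 1500/well. Values are AC50s fitted with the standard Hill equation.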

[17] = Cell Viability - LYMP2-015 (AID 971)
In short: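 Cytotoxicity readout: decrease in intracellular ATP (CellTiter-Glo luminescence) in 2500 LYMP2-015 lymphoblastoid cells/well after 24 h compound exposure at 37 C. Concentration-response data fitted with the standard Hill equation to give AC50.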

[18] = Cell Viability - LYMP2-021 (AID 974)
In short: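 AC50 values come from Hill-equation fits to CellTiter-Glo luminescence (ATP content), read after 24 hour compound exposure at 37 C of 2500 LYMP2-021 lymphoblastoid cells/well; tetraoctylammonium bromide as positive control.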

[19] = qHTS assay for small molecule agonists of the antioxidant response element (ARE) signaling pathway measured by Nrf2-dependant transcriptional activity (AID 720636; active = well fitted curve in the direction sought with a large enough effect in the repeat runs; an effect the other way counts as inactive or inconclusive;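 also: HepG2 cells with an ARE-driven luciferase reporter; % of control where 0% means no effect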)
In short: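 Reporter gene assay, HepG2 ARE-luc: 16 hr compound, 37 C, 5% CO2; read-out luciferase luminescence.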

[20] = qHTS assay for small molecule activators of the human pregnane X receptor (PXR) signaling pathway (AID 720659; call rule not given here; also: 0% is about no effect)

Chain of Retinoic acid receptor RXR-alpha (Homo sapiens) (P19793 whole entry, looked up): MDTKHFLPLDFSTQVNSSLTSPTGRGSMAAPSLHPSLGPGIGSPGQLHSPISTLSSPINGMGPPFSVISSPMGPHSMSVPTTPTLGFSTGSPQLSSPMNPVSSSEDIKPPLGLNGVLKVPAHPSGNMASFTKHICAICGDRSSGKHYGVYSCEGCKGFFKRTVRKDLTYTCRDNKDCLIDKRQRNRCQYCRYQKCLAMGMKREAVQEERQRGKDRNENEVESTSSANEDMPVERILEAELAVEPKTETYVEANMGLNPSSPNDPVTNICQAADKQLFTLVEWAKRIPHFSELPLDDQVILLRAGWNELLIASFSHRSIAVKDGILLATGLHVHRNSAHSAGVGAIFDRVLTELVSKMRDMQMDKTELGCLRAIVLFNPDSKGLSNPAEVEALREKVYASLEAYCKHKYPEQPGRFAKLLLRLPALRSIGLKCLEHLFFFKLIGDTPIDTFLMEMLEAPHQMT

CCOP(=S)(OCC)SCCSCC
inactive: Potency [1] > 92 µM | Potency [2] | Potency [3] | Potency [4] | Potency [5] | Potency [6] | Potency [7] | Potency [8] | Potency [9] | Potency [10] | Potency [11] | Potency [12] | Potency [13] | outcome [14] | max response [15] -3% and -2.15%

Clc1cccc2ccccc12
inactive: Potency [2] | Potency [16] | Potency [4] | Potency [5] | Potency [6] | Potency [17] | Potency [7] | Potency [18] | Potency [8] | Potency [9] | Potency [10] | Potency [11] | Potency [13] | outcome [14] | max response [15] -3.67% | Potency [19] | outcome [20]

N#CC(O)c1ccccc1 (stereo unspecified)
inactive: Potency [2] | Potency [16] | Potency [3] | Potency [4] | Potency [5] | Potency [6] | Potency [17] | Potency [7] | Potency [18] | Potency [9] | Potency [10] | Potency [11] | Potency [12] | Potency [13] | outcome [14] | max response [15] 0.403% | Potency [19] | outcome [20]

CN(C)C(=O)Nc1cccc(C(F)(F)F)c1
inactive: Potency [16] | Potency [3] | Potency [4] | Potency [5] | Potency [6] | Potency [17] | Potency [18] | Potency [8] | Potency [10] | Potency [12] | Potency [13] | Potency [19] | outcome [20]

ClC(Cl)c1ccccc1
inactive: Potency [2] | Potency [16] | Potency [3] | Potency [4] | Potency [6] | Potency [17] | Potency [7] | Potency [18] | Potency [8] | Potency [9] | Potency [10] | Potency [11] | Potency [12] | Potency [13] | outcome [14] | max response [15] 0.971% | Potency [19] | outcome [20]
